# In PubChem BioAssay (EPA / NIEHS):
# Several values for one entry are separate records, joined by “and”; a condition that tells them apart may be missing. Equal values may be shown once. Results filed as inconclusive are left out. Activity calls are given as the source filed them. The calls were made as follows, unless noted: active = hit-call score of the fitted dose curve at least 0.9, where 1 is the maximum; inconclusive = response in the unintended direction; inactive = score below 0.9.
# Columns and labels:
# [1] = TOX21_p53_BLA_p4_viability: Viability Assessment in the Tox21 HCT-116 p53 Agonism Beta-lactamase Assay, Phase 4 (AID 2283597);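 also: hits lower the luminescence signal meaning cytotoxicity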
# Outline: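 Cytotoxicity as reduced cellular ATP (CellTiter-Glo luminescence, 30 min room temperature), measured in the same wells following the CCF4 FRET p53 reading. Human HCT-116 cells received compounds in DMSO (217-fold dilution) for 16 h.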
# [2] = target: Cellular tumor antigen p53 (Homo sapiens) (UniProt P04637); experiment: TOX21_p53_BLA_p4_ratio: Tox21 HCT-116 p53 Agonism Beta-lactamase Assay, Ratio, Phase 4 (AID 2283601)
# Outline: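 HCT-116 p53 beta-lactamase reporter cells (4000/well) preincubated 5 h, then compound (217-fold dilution of DMSO stock) for 16 h at 37C. CCF4-AM substrate added 2 h at room temperature; 460/530 nm emission ratio fitted upward versus DMSO.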
# [3] = CEETOX_H295R_MTT_cell_viability: Viability Assessment in the CeeTox HT-H295R MTT Assay (AID 2283718; active = hit-call score of the fitted dose curve at least 0.9, where 1 is the maximum; inactive = score below 0.9;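 as to AC50: curve fitted both ways so AC50 may mark viability loss or gain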)
# Outline: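 Human H295R adrenal cells, prestimulated 48 h with 10 uM forskolin, were exposed 48 h to chemicals in 0.1% DMSO. Viability was measured in the same wells by MTT (0.5 mg/ml, 4 h, 37 C), absorbance 570/650 nm, as percent of controls.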
# [4] = target: Cellular tumor antigen p53 (Homo sapiens) (UniProt P04637); experiment: TOX21_p53_BLA_p5_ratio: Tox21 HCT-116 p53 Agonism Beta-lactamase Assay, Ratio, Phase 5 (AID 2283599)
# Outline: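 HCT-116 p53-bla cells (4000/well) plated 5 h, dosed with compound (217-fold DMSO dilution) for 16 h at 37 C; CCF4-AM substrate 2 h at room temperature. Activity is the 460/530 nm emission ratio (405 nm excitation), fitted in gain-of-signal direction versus DMSO.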
# [5] = TOX21_p53_BLA_p5_viability: Viability Assessment in the Tox21 HCT-116 p53 Agonism Beta-lactamase Assay, Phase 5 (AID 2283600)
# Outline: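 Viability came from CellTiter-Glo ATP luminescence, read after 30 min at room temperature. Before this, HCT-116 p53-bla cells (4000/well) had 16 hours of compound exposure at 37C, with DMSO stocks diluted 217-fold on transfer.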
# [6] = tested on: Thyroperoxidase (TPO), gene 54314; experiment: CCTE_Simmons_AUR_rTPO: CCTE's Amplex UltraRed Assay for Thyroperoxidase (TPO) Inhibition, Simmons Lab (AID 2283662);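 also: potency for loss of signal meaning inhibition of peroxidase activity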
# Outline: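 Rat thyroid microsomes (5 ug protein) were incubated with test compound (8 concentrations, 5 nM–87.5 uM final, 0.5% DMSO), 25 uM Amplex UltraRed and 300 uM H2O2 in 200 mM phosphate buffer for 30 min at 37C in the dark; fluorescence read at 544/590 nm.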
# [7] = CCTE_Simmons_CellTiterGLO_HEK293T: Viability Assessment in CCTE's Assays for Thyroperoxidase (TPO) Inhibition, Simmons Lab (AID 2283665);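 as to AC50: cells exposed to compound for 24 h before readout; actives reduce ATP signal below DMSO vehicle meaning cytotoxicity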
# Outline: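 Luminescent ATP readout (CellTiter-Glo, 20 min at room temperature) after 24 hr exposure of HEK293T cells to 5 nM–87.5 uM final compound; signal loss relative to DMSO vehicle indicated cytotoxicity; dichlone titrated as positive control.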
# [8] = target: Luciferin 4-monooxygenase (Photinus pyralis) (UniProt P08659); experiment: CCTE_Simmons_QuantiLum_inhib_2: CCTE's Firefly Luciferase Inhibition Assay, Simmons Lab (AID 2283767);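 as to AC50: potency for inhibitors that lower luciferase luminescence relative to DMSO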
# Outline: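 Cell-free QuantiLum luciferase, 5 ng/well; compounds 5 nM–87.5 uM final, 8 conc, 0.5% DMSO; 30 min, 37C, dark. Detection reagent (150 uM D-luciferin, 147 uM dATP, CoA, DTT, pH 7.8 final) injected per well, kinetic luminescence. Triplicate biological replicates.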
# [9] = tested on: zebrafish Androgen Receptor (AR), gene 100005148; experiment: ATG_zfAR_XSP1: Attagene TRANS-FACTORIAL Multi-Species (XSP1) HepG2 Assay for zebrafish Androgen Receptor (AR) (AID 2283771)
# Outline: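 Gain-of-signal versus DMSO was measured as reporter transcripts quantified by RT-PCR, fluorescent labelling and capillary electrophoresis after 24 h chemical exposure. The cells were HepG2 expressing a chimeric zebrafish AR-GAL4, co-stimulated with 3 nM 6-alpha-fluorotestosterone.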
# [10] = target: zebrafish Estrogen Receptor (ESR1), esr1 (gene 259252) (UniProt P57717); experiment: ATG_zfER1_XSP1: Attagene TRANS-FACTORIAL Multi-Species (XSP1) HepG2 Assay for zebrafish Estrogen Receptor (ESR1) (AID 2283772)
# Outline: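 Trans-activation readout: transfected zebrafish ER-Gal4 drives a UAS reporter in human HepG2 liver cells. After 24 h compound exposure (medium containing 3 nM 6-alpha-fluorotestosterone), induced reporter transcripts were quantified by RT-PCR with capillary electrophoresis, relative to DMSO.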
# Sequence of Cellular tumor antigen p53 (Homo sapiens) (P04637 whole entry, looked up): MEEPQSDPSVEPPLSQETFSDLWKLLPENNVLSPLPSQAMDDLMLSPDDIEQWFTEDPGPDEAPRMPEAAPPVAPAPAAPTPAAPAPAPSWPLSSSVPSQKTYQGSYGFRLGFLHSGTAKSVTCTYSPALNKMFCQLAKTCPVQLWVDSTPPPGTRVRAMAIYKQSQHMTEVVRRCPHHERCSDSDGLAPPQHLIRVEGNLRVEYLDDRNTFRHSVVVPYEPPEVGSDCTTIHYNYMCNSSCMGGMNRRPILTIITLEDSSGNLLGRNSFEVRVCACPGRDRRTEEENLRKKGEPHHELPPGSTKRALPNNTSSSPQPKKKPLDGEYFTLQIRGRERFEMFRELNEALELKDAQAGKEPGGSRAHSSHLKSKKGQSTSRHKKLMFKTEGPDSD
# Sequence of Luciferin 4-monooxygenase (Photinus pyralis) (P08659 whole entry, looked up): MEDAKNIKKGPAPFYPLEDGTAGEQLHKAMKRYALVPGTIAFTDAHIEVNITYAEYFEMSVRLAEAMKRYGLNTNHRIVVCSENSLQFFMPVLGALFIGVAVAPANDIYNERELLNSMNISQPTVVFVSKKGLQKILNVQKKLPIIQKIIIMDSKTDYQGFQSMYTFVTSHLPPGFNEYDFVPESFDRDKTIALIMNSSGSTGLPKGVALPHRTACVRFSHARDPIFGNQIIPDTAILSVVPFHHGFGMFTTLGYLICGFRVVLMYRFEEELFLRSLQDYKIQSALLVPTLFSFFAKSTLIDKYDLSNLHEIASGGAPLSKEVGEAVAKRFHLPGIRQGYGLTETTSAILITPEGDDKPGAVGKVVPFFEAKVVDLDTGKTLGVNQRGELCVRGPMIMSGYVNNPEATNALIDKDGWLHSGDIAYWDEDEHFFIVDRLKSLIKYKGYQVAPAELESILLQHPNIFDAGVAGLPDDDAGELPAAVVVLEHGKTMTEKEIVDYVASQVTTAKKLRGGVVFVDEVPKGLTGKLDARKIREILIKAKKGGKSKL
# Sequence of zebrafish Estrogen Receptor (ESR1), esr1 (gene 259252) (P57717 whole entry, looked up, the tested form may be a part): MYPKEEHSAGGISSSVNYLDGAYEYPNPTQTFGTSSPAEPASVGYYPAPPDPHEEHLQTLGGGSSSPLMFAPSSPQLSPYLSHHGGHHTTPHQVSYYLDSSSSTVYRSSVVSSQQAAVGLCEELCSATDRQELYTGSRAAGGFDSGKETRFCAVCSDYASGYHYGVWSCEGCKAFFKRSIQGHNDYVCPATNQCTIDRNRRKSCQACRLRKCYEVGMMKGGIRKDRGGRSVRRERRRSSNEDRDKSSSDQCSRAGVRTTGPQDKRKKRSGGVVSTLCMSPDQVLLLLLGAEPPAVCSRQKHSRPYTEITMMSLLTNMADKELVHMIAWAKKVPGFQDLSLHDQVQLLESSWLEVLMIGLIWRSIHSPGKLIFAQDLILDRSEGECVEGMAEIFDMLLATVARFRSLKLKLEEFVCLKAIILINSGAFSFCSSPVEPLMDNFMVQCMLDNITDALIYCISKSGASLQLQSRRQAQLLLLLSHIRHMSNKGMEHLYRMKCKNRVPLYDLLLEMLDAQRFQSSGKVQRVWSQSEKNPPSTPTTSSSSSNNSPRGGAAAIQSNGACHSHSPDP
smiles,measurement,setting,value
Nc1cc(Cl)c(N)c(Cl)c1,outcome,[1],inactive
same,outcome,[2],inactive
CC(C)OC(=O)c1ccccc1C(=O)OC(C)C,outcome,[3],inactive
C#C[C@]1(O)CC[C@H]2[C@@H]3CCc4cc(OC)ccc4[C@H]3CC[C@@]21C,outcome,[1],inactive
same,outcome,[4],inactive
same,outcome,[5],inactive
same,outcome,[2],inactive
same,AC50,[3],44 µM (active)
Nc1ccc([N+](=O)[O-])cc1O,outcome,[1],inactive
same,outcome,[4],inactive
same,outcome,[5],inactive
same,outcome,[2],inactive
CCN(Cc1cccc(S(=O)(=O)O)c1)c1ccc(C(=C2C=CC(=[N+](CC)Cc3cccc(S(=O)(=O)O)c3)C=C2)c2ccc(O)cc2S(=O)(=O)[O-])cc1,AC50,[6],19.1 µM (active)
same,AC50,[7],7.74 µM (active)
same,AC50,[8],3.86 µM (active)
CCCCCCCOC(=O)c1ccccc1C(=O)OCCCCCCC,outcome,[3],inactive
CCN(CC)c1ccc2c(C)cc(=O)oc2c1,outcome,[1],inactive
same,AC50,[4],38.6 µM (active) and 31.6 µM (active)
same,outcome,[5],inactive
same,AC50,[2],41.6 µM (active) and 36 µM (active)
c1ccc(B(c2ccccc2)c2ccccc2)cc1,outcome,[1],inactive
same,outcome,[4],inactive
same,outcome,[5],inactive
same,outcome,[2],inactive
same,AC50,[6],29.2 µM (active)
same,AC50,[7],90.1 µM (active)
same,AC50,[3],50 µM (active)
same,AC50,[8],53.8 µM (active)
CCCCCCOC(=O)c1ccccc1O,outcome,[1],inactive
same,outcome,[4],inactive
same,outcome,[5],inactive
Nc1ccc(Oc2cccc(Oc3ccc(N)cc3)c2)cc1,outcome,[3],inactive
O=C(OCCOCCOCCOC(=O)c1ccccc1)c1ccccc1,AC50,[4],82.1 µM (active)
same,outcome,[5],inactive
same,outcome,[2],inactive
FC(F)(F)C(F)(F)C(F)(F)C(F)(F)CCI,outcome,[4],inactive
same,outcome,[5],inactive
same,outcome,[2],inactive
CCc1ccc(C(c2ccc(CC)cc2)C(Cl)Cl)cc1,outcome,[1],inactive
same,outcome,[4],inactive
same,outcome,[5],inactive
same,outcome,[2],inactive
CCCCCCS,outcome,[3],inactive
CC/C=C\CCOC(=O)c1ccccc1,outcome,[1],inactive
same,outcome,[4],inactive
same,outcome,[2],inactive
CC(Cc1ccc(O)c(O)c1)C(C)Cc1ccc(O)c(O)c1 (stereo unspecified),AC50,[1],46.1 µM (active)
same,AC50,[4],81.3 µM (active)
same,outcome,[5],inactive
same,AC50,[2],75.5 µM (active)
same,AC50,[6],0.55 µM (active)
same,AC50,[7],87 µM (active)
same,AC50,[3],37.4 µM (active)
same,AC50,[8],16.1 µM (active)
Nc1ccc(S(=O)(=O)Nc2nccs2)cc1,outcome,[4],inactive
same,outcome,[5],inactive
same,outcome,[2],inactive
CNC(=S)NC,AC50,[1],46.1 µM (active)
same,outcome,[4],inactive
same,outcome,[5],inactive
same,outcome,[2],inactive
CCCCOc1ccc(N)cc1,outcome,[1],inactive
same,outcome,[4],inactive
same,outcome,[5],inactive
same,AC50,[6],0.869 µM (active)
same,outcome,[7],inactive
same,outcome,[8],inactive
COC(=O)C1CCC(C(=O)OC)CC1 (stereo unspecified),outcome,[1],inactive
same,outcome,[4],inactive
same,outcome,[5],inactive
same,outcome,[2],inactive
same,outcome,[3],inactive
O=C(C=Cc1ccccc1)OCC=Cc1ccccc1,outcome,[5],inactive
same,outcome,[2],inactive
CC/C=C\CCOC(C)=O,outcome,[4],inactive
same,outcome,[2],inactive
C1COCCN1,outcome,[1],inactive
same,outcome,[4],inactive
same,outcome,[5],inactive
same,outcome,[2],inactive
CCC(=O)OCCc1ccccc1,outcome,[4],inactive
same,outcome,[5],inactive
same,outcome,[2],inactive
CC(CCl)OP(=O)(OC(C)CCl)OC(C)CCl (stereo unspecified),outcome,[1],inactive
same,outcome,[5],inactive
same,outcome,[2],inactive
O=S(=O)(O)c1ccc2ccccc2c1,outcome,[1],inactive
same,outcome,[4],inactive
same,outcome,[5],inactive
same,outcome,[2],inactive
CN(C)Cc1ccccc1O,outcome,[1],inactive
same,outcome,[4],inactive
same,outcome,[5],inactive
same,outcome,[2],inactive
C(=C(c1ccccc1)c1ccccc1)c1ccccc1,outcome,[1],inactive
same,outcome,[4],inactive
same,outcome,[5],inactive
same,outcome,[9],inactive
same,AC50,[10],0.272 µM (active)
Oc1ccc(Nc2ccccc2)cc1,outcome,[4],inactive
same,outcome,[2],inactive
Cc1cc(C)cc(O)c1,outcome,[4],inactive
same,outcome,[2],inactive
CC(=O)Nc1ccc(N=Nc2cc(C)ccc2O)cc1,outcome,[3],inactive
CCCCCC=O,outcome,[1],inactive
same,outcome,[4],inactive
same,outcome,[5],inactive
CCCCCCOC(=O)c1ccccc1,outcome,[1],inactive
same,outcome,[4],inactive
same,outcome,[5],inactive
same,outcome,[2],inactive
OC[C@@H](O)[C@@H](O)[C@H](O)[C@@H](O)CO,outcome,[4],inactive
same,outcome,[5],inactive
same,outcome,[2],inactive
CCCCNc1ccccc1,outcome,[1],inactive
same,outcome,[4],inactive
same,outcome,[2],inactive
Cc1ccc(S(=O)(=O)NCl)cc1,outcome,[1],inactive
same,outcome,[4],inactive
same,outcome,[5],inactive
same,outcome,[2],inactive
CCCCCCCCCCCCCCCC[N+](C)(C)Cc1ccccc1,AC50,[1],25.9 µM (active) and 27.1 µM (active)
same,AC50,[4],75.8 µM (active) and 38.4 µM (active)
same,AC50,[5],57.9 µM (active) and 23 µM (active)
same,AC50,[2],42.3 µM (active) and 43.4 µM (active)
Cc1cccc(N(C)C)c1,outcome,[3],inactive
